Screening results: PubChem BioAssay, Broad Institute
This is one part of a sample in which hits are shown more often than they occur.
DUX4_txn_inh – DUX4-mediated transcription inhibition | 293T-iDUX4 ZSCAN4-Gaussia luciferase reporter, 24 h; stronger effect = lower value | activity change, negative = inhibition, % (concentration not given with the values) | 37,000 tested, 0.8% active | AID 1224904;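 active = mean inhibition of at least 10% in the main channel, exceeding the control channel by a set limit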;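 note: 0% = median of neutral control wells and -100% = median of positive control wells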
Numbers without * were called inactive.

SMILES DUX4_txn_inh
O=C(Cc1ccccn1)N1CCCCN2[C@@H](CO)[C@@H](c3ccc(-c4ccccc4)cc3)[C@@H]2C1 5
O=C(Cc1ccncc1)N1CCCCN2[C@H](CO)[C@H](c3ccc(C#Cc4ccccc4F)cc3)[C@@H]2C1 -39*
O=C(Cc1ccccc1)N1CCCCN2[C@H](CO)[C@@H](c3ccc(C#CC4(O)CCCC4)cc3)[C@@H]2C1 -5
O=C(Cc1ccncc1)N1CCCCN2[C@H](CO)[C@@H](c3ccc(-c4ccncc4)cc3)[C@H]2C1 16
CC(=O)N1[C@@H]2Cn3c(ccc(-c4cccc(C(=O)N(C)C)c4)c3=O)[C@H]1[C@@H](C(=O)O)[C@@H]2CO -5
